Bioassay records deposited in PubChem BioAssay by National Center for Advancing Translational Sciences (NCATS).
HCMV inh: qHTS Assay for inhibitors of the human cytomegalovirus (HCMV); activity change, negative = inhibition, % at 57.5 µM; 4.5% of 410,000 active; HFF cells, HCMV-luciferase reporter, 72 h; active compounds read low; in the data active means activity change below about -60%; inconclusive means no clear call, values can overlap the other calls; inactive means above about -39%
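Steps: HFFs plated, 16 h 37C; compounds added; HCMV-luciferase added to MOI 1 PFU/cell; 72 h 37C; OneGlo reagent, 5 min room temperature; luminescence read, normalized to controls.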
FMDV antiviral: High Throughput Screening for Foot and Mouth Disease Virus Antivirals. FMDV antiviral cell-based qHTS. Potency, µM (highest dose often 57.9 µM), actives largely listed as inhibitors. 1.2% of 410,000 active; calls by dose curve; tested in HEK293T cells; further: read-out not given here; nearly all actives have a fitted effect of over 45% in size
Vaccinia Venus: qHTS for Stage-Specific Inhibitors of Vaccinia Orthopoxvirus: Venus Reporter Primary qHTS; Vaccinia virus Venus reporter expression, fluorescence; Potency, µM (highest dose often 36.5 µM), hits mostly inhibitors; 0.46% of 330,000 active; AID 720580, 2013; calls by dose curve; tested in A549 cells; further: nearly all actives have a fitted effect of over 30% in size
Vaccinia mCherry: qHTS for Stage-Specific Inhibitors of Vaccinia Orthopoxvirus: mCherry Reporter Primary qHTS. 0.63% of 310,000 active. AID 720579, 2013. Vaccinia virus mCherry reporter infection, fluorescence. Potency, µM (series often up to 36.5 µM), usual class: inhibitors; calls by dose curve; tested in A549 cells; further: nearly all actives have a fitted effect of over 35% in size
LASV entry inh: qHTS for Inhibitors of binding or entry into cells for Lassa Virus; Lassa virus pseudotype entry inhibition, cell reporter; Potency, µM (top dose mostly 37.9 µM), actives largely listed as inhibitors; 1.2% of 300,000 active; AID 540256, 2011; calls by dose curve; tested in HEK293 cells; further: nearly all actives have a fitted effect of over 50% in size
MARV entry inh: qHTS for inhibitors of binding or entry into cells for Marburg Virus; Marburg virus pseudotyped entry inhibition, cell reporter; Potency, µM (top dose mostly 37.8 µM), actives largely listed as inhibitors; 1.8% of 300,000 active; AID 540276, 2011; calls by dose curve; tested in HEK293 cells
Large screens that a line does not name were inactive. Shown are actives, neighbours in structure and some others; about 6.5% of the full set was active somewhere.

Nc1nc2c(nc(N3CCOCC3)n2COCCO)c(=O)[nH]1	none (no result: HCMV inh, FMDV antiviral, LASV entry inh, MARV entry inh)
COC(=O)N1C(=O)[C@](Cc2ccccc2)(c2ccccc2)N1C(=O)OC	FMDV antiviral inconclusive, Vaccinia Venus 10µM, Vaccinia mCherry 12.6µM (no result: LASV entry inh, MARV entry inh)
Cc1ccc(C(=O)c2cc([N+](=O)[O-])ccc2N2CCCCC2)c(C)c1	HCMV inh -92, FMDV antiviral inconclusive, Vaccinia Venus inconclusive, Vaccinia mCherry inconclusive, LASV entry inh inconclusive, MARV entry inh inconclusive
CCC(Sc1nnc(-c2ccc(OC)cc2)c(-c2ccc(OC)cc2)n1)C(=O)Nc1cccc(OC)c1 (stereo not given)	LASV entry inh inconclusive (no result: MARV entry inh)
CCC1CN(C(=O)N2CCC(C(=O)N3CCN(c4cc(C)ccc4C)CC3)CC2)c2ccccc2O1 (stereo not given)	HCMV inh inconclusive, FMDV antiviral 18µM, Vaccinia Venus inconclusive, Vaccinia mCherry inconclusive (no result: MARV entry inh)
C[C@@H]1C[C@H](Nc2ccccc2)c2ccccc2N1C(=O)c1cccnc1	FMDV antiviral inconclusive, Vaccinia Venus inconclusive, LASV entry inh inconclusive, MARV entry inh 10µM (no result: Vaccinia mCherry)
C(=N\Nc1nc(-c2ccccc2)cs1)/c1ccco1	LASV entry inh inconclusive, MARV entry inh inconclusive
COc1ccc(S(=O)(=O)N2CCCC(C(=O)Nc3cccnc3)C2)cc1Cl (stereo not given)	HCMV inh inconclusive, FMDV antiviral 25µM, Vaccinia Venus inconclusive, Vaccinia mCherry inconclusive, MARV entry inh inconclusive
[N-]=[N+]=Nc1ccc(C(=O)CSC[C@H](NC(=O)CC[C@H](N)C(=O)O)C(=O)NCC(=O)O)cc1	LASV entry inh inconclusive, MARV entry inh 5µM (no result: HCMV inh, FMDV antiviral, Vaccinia Venus, Vaccinia mCherry)
Cc1ccc(-c2ccc(CCC(=O)O)n2-c2cccc(O)c2)cc1	none
Cc1ccc(NC(=S)NCc2ccc(S(N)(=O)=O)cc2)cc1Cl	HCMV inh -81
Clc1ccc(-c2csc3ncnc(Sc4nnnn4-c4ccccc4)c23)cc1	Vaccinia Venus inconclusive, Vaccinia mCherry 10µM (no result: HCMV inh, FMDV antiviral, LASV entry inh, MARV entry inh)
O=S(=O)(c1ccc2ccccc2c1)N(C[C@@H](O)CN1CCOCC1)c1ccccc1	none (no result: HCMV inh, FMDV antiviral, Vaccinia Venus, Vaccinia mCherry, LASV entry inh)
O=C(Cn1nnc(-c2ccccc2)n1)N/N=C/c1cc([N+](=O)[O-])ccc1O	HCMV inh -73.0
COc1ccc(NC(=O)c2cc(-c3ccc(OC)c(OC)c3)nc3ccccc23)c(OC)c1	HCMV inh -75.1, LASV entry inh inconclusive, MARV entry inh inconclusive
O=C(CCC1N=C2c3ccccc3N=C(SCC(=O)Nc3ccc(F)cc3)N2C1=O)NCc1cccs1 (stereo not given)	HCMV inh -80, FMDV antiviral inconclusive (no result: MARV entry inh)
Cc1nc2ccccc2c2c1CC(C(C)(Cl)Br)O2 (stereo not given)	HCMV inh -92.5, FMDV antiviral 8.91µM (no result: Vaccinia Venus, Vaccinia mCherry, LASV entry inh, MARV entry inh)
COC(=O)[C@H]1[C@H](CO)[C@H]2Cn3c(cccc3=O)[C@@H]1N2C(=O)c1ccccn1	none (no result: FMDV antiviral, Vaccinia Venus, Vaccinia mCherry, LASV entry inh, MARV entry inh)
COc1ccc(NC(=O)CN2C(=O)C(c3ccccc3)=NC23CCC(C)CC3)cc1Cl (stereo not given)	MARV entry inh 20µM
CCN(Cc1ccccc1)C(c1ccc(Cl)cc1)c1nnnn1C(C)(C)C (stereo not given)	HCMV inh -97, FMDV antiviral inconclusive, LASV entry inh inconclusive, MARV entry inh inconclusive (no result: Vaccinia mCherry)
O=Cc1cn(-c2ccccc2)nc1-c1ccc(F)cc1	none (no result: Vaccinia Venus, Vaccinia mCherry, LASV entry inh, MARV entry inh)
CCC(C)c1ccccc1OCCCCN1CCCC1 (stereo not given)	FMDV antiviral inconclusive, LASV entry inh inconclusive, MARV entry inh inconclusive
O=C(c1ccc(Cl)cc1)N1CCN(c2ccnc3cc(Cl)ccc23)CC1	HCMV inh inconclusive, FMDV antiviral 28.2µM, Vaccinia mCherry inconclusive, LASV entry inh inconclusive, MARV entry inh inconclusive
O=C(c1ccc(S(=O)(=O)Cc2ccccc2Cl)c([N+](=O)[O-])c1)N1CCN(c2ccccn2)CC1	HCMV inh -97.2, FMDV antiviral 15.8µM, Vaccinia mCherry inconclusive, MARV entry inh inconclusive
C[C@@H]1NS(=O)(=O)c2ccc(F)cc2O[C@@H]1c1ccccc1	none (no result: FMDV antiviral, Vaccinia Venus, Vaccinia mCherry, LASV entry inh, MARV entry inh)
COc1ccc(CN2CCCC(C(=O)c3cccc(Cl)c3)C2)cc1 (stereo not given)	none (no result: Vaccinia Venus, Vaccinia mCherry, LASV entry inh, MARV entry inh)
Cn1ncc2c(NCc3ccco3)ncnc21	none (no result: HCMV inh, FMDV antiviral, LASV entry inh, MARV entry inh)
COc1ccc(NC(=O)c2ccccc2OCC(=O)Nc2ccc(Br)cc2)cc1	none (no result: HCMV inh, FMDV antiviral, LASV entry inh, MARV entry inh)
O=C1C=C(N2CC2)c2ccccc2C1=O	FMDV antiviral inconclusive, Vaccinia mCherry inconclusive (no result: LASV entry inh, MARV entry inh)
CC(C)OC(=O)c1cc(NC(=S)Nc2ccc([N+](=O)[O-])cc2)cc(C(=O)OC(C)C)c1	HCMV inh -86, FMDV antiviral inconclusive, LASV entry inh inconclusive, MARV entry inh 14µM
CCOC(=O)Cn1c(COc2ccccc2OC)[n+](C)c2ccccc21	none (no result: Vaccinia Venus, Vaccinia mCherry, LASV entry inh, MARV entry inh)
Cc1ccc(CNC(=O)[C@H](C)[C@H]2C[C@]2(C)[C@H](NC(=O)OCc2ccccc2)c2ccccc2)o1	Vaccinia Venus inconclusive, MARV entry inh 10µM (no result: HCMV inh)
CC(=O)O[C@H]1C[C@@H]2CC[C@@H]3[C@H](CC[C@]4(C)C(=O)CC[C@@H]34)[C@@]2(C)C[C@@H]1OC(C)=O	FMDV antiviral inconclusive (no result: HCMV inh, LASV entry inh, MARV entry inh)
C/C(=N/NC(=O)CNc1ccc(C)cc1)c1ccc(Cl)cc1	none (no result: FMDV antiviral)
O=C(Nc1ccc2nc(SCCOc3ccccc3Cl)sc2c1)c1cccs1	HCMV inh -87.8
N/C(=N\OC(=O)/C=C/c1ccccc1)c1ccccn1	MARV entry inh 7.9µM
O=C(Nc1ccccc1)N(C1=NCCCCS1)c1ccccc1	HCMV inh -104 (no result: Vaccinia mCherry)
C/C(=N\NC(=S)Nc1cccc(C)c1)c1ccccc1	LASV entry inh inconclusive
CC1(C)COC(/C=C/c2cccc([N+](=O)[O-])c2)=N1	HCMV inh -95, FMDV antiviral 25µM, Vaccinia Venus inconclusive, Vaccinia mCherry 11µM, LASV entry inh inconclusive, MARV entry inh inconclusive
C[C@H](CO)N1C[C@H](C)[C@@H](CN(C)C(=O)c2ccc3c(c2)OCO3)Oc2cc(/C=C/c3ccccc3)ccc2S1(=O)=O	HCMV inh -61.9, Vaccinia Venus inconclusive (no result: LASV entry inh, MARV entry inh)
CCOCCCNC(=O)/C(C#N)=C/c1ccc(Cl)c([N+](=O)[O-])c1	HCMV inh -102, FMDV antiviral inconclusive, MARV entry inh inconclusive
COc1ccc(/C=C/C2=CC(C)(C)NC(=S)N2)cc1OC	HCMV inh inconclusive (no result: Vaccinia Venus, Vaccinia mCherry, LASV entry inh, MARV entry inh)
O=C(CN1C(=O)COc2ccc(S(=O)(=O)Nc3ccccc3)cc21)Nc1cccc(Cl)c1	none (no result: MARV entry inh)
COc1ccc([C@H]2/C(=C(\O)c3cnn(-c4ccccc4)c3C)C(=O)C(=O)N2CCN(C)C)cc1OC	none (no result: HCMV inh, FMDV antiviral, Vaccinia Venus, Vaccinia mCherry, LASV entry inh)
CC(=O)c1sc(N/N=C\c2c(O)ccc3ccccc23)nc1C	HCMV inh -74.9, Vaccinia mCherry inconclusive, LASV entry inh inconclusive, MARV entry inh inconclusive
COc1ccc2cc(CN(Cc3cccs3)Cc3nnnn3Cc3ccccc3)c(=O)[nH]c2c1	HCMV inh -99, LASV entry inh inconclusive (no result: Vaccinia Venus, Vaccinia mCherry)
C=CCN1c2ccccc2[C@]23CCC(=O)N(CCc4ccccn4)C2=NC(C(=O)OC)=C(C(=O)OC)[C@H]13	none (no result: HCMV inh, FMDV antiviral, Vaccinia Venus, Vaccinia mCherry, LASV entry inh)
COc1ccc(-c2cc3nc(-c4ccc(Br)cc4)cc(C(F)(F)F)n3n2)cc1	none
Cc1cc(C)c(S(=O)(=O)Nc2ccccc2-c2ccccc2)c(C)c1	HCMV inh -79, FMDV antiviral inconclusive, LASV entry inh inconclusive, MARV entry inh inconclusive
CCCCNC(=O)N[C@H]1CC[C@@]23CCCN2C(=O)CCC[C@H]3C1Cc1ccccc1 (stereo not given in full)	none (no result: FMDV antiviral, Vaccinia Venus, Vaccinia mCherry, LASV entry inh, MARV entry inh)
